# Measured values as given in paper PMC7862700, “An all-to-all approach to the identification of sequence-specific readers for epigenetic DNA modifications on cytosine”.
# Molecular target: T1, EHF (Homo sapiens, UniProt Q9NZC4 1-300)
# T1 sequence: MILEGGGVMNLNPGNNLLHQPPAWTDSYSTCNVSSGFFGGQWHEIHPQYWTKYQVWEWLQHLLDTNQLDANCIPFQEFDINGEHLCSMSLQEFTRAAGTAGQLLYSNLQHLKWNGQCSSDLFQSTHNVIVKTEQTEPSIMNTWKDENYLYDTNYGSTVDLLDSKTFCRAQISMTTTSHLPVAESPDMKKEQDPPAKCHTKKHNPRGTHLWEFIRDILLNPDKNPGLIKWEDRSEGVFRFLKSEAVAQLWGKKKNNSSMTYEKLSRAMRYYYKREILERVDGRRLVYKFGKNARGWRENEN
# Test: DAPPL (digital affinity profiling via proximity ligation, sequencing); 10 mM Tris-HCl pH 7.5, 50 mM NaCl, 1 mM DTT, 4% glycerol, room temperature, 30 min; GST-TFs on glutathione beads, 16-mer random dsDNA library, 0.1% formaldehyde crosslink after washing; high values mean tight binding
# Conditions: protein: recombinant; tags: N-terminal GST; dsDNA, one strand shown
# How it was run: (§1)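 GST fusions of human transcription factors were expressed in yeast and captured with glutathione beads. Once given DNA barcodes and pooled alongside a tag-only sample, they were incubated for 30 min at room temperature with 200 nmole of a random double-stranded 16-mer DNA library in Tris/NaCl/DTT/glycerol buffer, then washed, crosslinked (0.1% formaldehyde), proximity-ligated, PCR-amplified and sequenced on an Illumina NextSeq500. The binding signal of each hexamer is its read frequency for a factor divided by its frequency for the tag-only sample.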
row,Sequence,binding signal
1,CATATG,"1.01 fold enrichment (6-mer frequency, TF over GST control)"
2,ATCACG,"1.08 fold enrichment (6-mer frequency, TF over GST control)"
3,TGGTGA,"1.09 fold enrichment (6-mer frequency, TF over GST control)"
4,CAGCTC,"1.01 fold enrichment (6-mer frequency, TF over GST control)"
5,GTGTCT,"1.06 fold enrichment (6-mer frequency, TF over GST control)"
6,ACGCGC,"1.07 fold enrichment (6-mer frequency, TF over GST control)"

# Molecular target: SPI1 (Homo sapiens, UniProt P17947 1-270)
# Test: as above
# Conditions: protein: recombinant; tags: N-terminal GST; dsDNA, one strand shown
# How it was run: as §1
row,Sequence,binding signal
1,ACATGA,"1.01 fold enrichment (6-mer frequency, TF over GST control)"
2,AACGCG,"1.05 fold enrichment (6-mer frequency, TF over GST control)"
3,ACCTGT,"1.01 fold enrichment (6-mer frequency, TF over GST control)"
4,GTGGCC,"1.2 fold enrichment (6-mer frequency, TF over GST control)"

# Molecular target: SPIB (Homo sapiens, UniProt Q01892 1-262)
# Test: as above
# Conditions: protein: recombinant; tags: N-terminal GST; dsDNA, one strand shown
# How it was run: as §1
# SPIB, sequence (Q01892 whole entry): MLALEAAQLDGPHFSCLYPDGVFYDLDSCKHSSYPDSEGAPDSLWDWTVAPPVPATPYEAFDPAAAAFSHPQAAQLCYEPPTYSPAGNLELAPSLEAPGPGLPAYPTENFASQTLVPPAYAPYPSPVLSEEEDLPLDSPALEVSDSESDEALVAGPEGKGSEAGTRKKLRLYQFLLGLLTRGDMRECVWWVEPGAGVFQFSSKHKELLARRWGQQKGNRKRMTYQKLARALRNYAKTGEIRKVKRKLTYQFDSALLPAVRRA
row,Sequence,binding signal
1,TAGGCA,"1.02 fold enrichment (6-mer frequency, TF over GST control)"
2,CATATG,"1.04 fold enrichment (6-mer frequency, TF over GST control)"
3,GTATTG,"1.1 fold enrichment (6-mer frequency, TF over GST control)"
4,GCCCTG,"1.07 fold enrichment (6-mer frequency, TF over GST control)"
5,CAGCTC,"1.01 fold enrichment (6-mer frequency, TF over GST control)"
6,GTATGA,"1.05 fold enrichment (6-mer frequency, TF over GST control)"
7,GTGTCT,"1.03 fold enrichment (6-mer frequency, TF over GST control)"
8,TGCAGA,"1.03 fold enrichment (6-mer frequency, TF over GST control)"
9,GTGGCC,"1.2 fold enrichment (6-mer frequency, TF over GST control)"

# Molecular target: T2, ELK3 (Homo sapiens, UniProt P41970 1-407)
# T2 sequence: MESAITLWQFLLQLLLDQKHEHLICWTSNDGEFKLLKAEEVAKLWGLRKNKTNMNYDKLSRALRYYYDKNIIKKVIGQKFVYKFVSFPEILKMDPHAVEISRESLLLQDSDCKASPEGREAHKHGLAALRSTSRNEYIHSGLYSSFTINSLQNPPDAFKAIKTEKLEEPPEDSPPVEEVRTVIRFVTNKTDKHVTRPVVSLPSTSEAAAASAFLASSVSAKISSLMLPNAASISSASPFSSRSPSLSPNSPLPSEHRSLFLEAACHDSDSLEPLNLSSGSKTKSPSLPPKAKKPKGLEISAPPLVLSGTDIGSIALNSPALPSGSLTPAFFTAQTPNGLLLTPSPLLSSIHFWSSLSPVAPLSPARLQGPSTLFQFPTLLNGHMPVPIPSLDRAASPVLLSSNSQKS
# Test: as above
# Conditions: protein: recombinant; tags: N-terminal GST; dsDNA, one strand shown
# How it was run: as §1
row,Sequence,binding signal
1,CGCCAC,"1.04 fold enrichment (6-mer frequency, TF over GST control)"
2,CATATG,"1.04 fold enrichment (6-mer frequency, TF over GST control)"
3,ACATGA,"1.07 fold enrichment (6-mer frequency, TF over GST control)"
4,GTATTG,"1.08 fold enrichment (6-mer frequency, TF over GST control)"
5,GCGCCG,"1.02 fold enrichment (6-mer frequency, TF over GST control)"
6,ACGCGC,"1.04 fold enrichment (6-mer frequency, TF over GST control)"
7,ACCTGT,"1.12 fold enrichment (6-mer frequency, TF over GST control)"
8,GTGGCC,"1.22 fold enrichment (6-mer frequency, TF over GST control)"

# Molecular target: T3, FEV (Homo sapiens, UniProt Q99581 1-238)
# T3 sequence: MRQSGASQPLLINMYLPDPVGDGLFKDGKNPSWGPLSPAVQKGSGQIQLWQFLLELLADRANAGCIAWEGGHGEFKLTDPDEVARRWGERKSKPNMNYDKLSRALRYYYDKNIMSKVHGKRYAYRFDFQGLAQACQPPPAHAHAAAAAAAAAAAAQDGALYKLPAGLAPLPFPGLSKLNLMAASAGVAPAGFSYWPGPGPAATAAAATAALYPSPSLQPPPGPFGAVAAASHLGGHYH
# Test: as above
# Conditions: protein: recombinant; tags: N-terminal GST; dsDNA, one strand shown
# How it was run: as §1
row,Sequence,binding signal
1,AAAGGC,"1.01 fold enrichment (6-mer frequency, TF over GST control)"
2,TAGGCA,"1.05 fold enrichment (6-mer frequency, TF over GST control)"
3,CGCCAC,"1.11 fold enrichment (6-mer frequency, TF over GST control)"
4,GCGCCG,"1.05 fold enrichment (6-mer frequency, TF over GST control)"
5,ACGCGC,"1.04 fold enrichment (6-mer frequency, TF over GST control)"
6,GTGGCC,"1.14 fold enrichment (6-mer frequency, TF over GST control)"

# Molecular target: T4, SPIC (Homo sapiens, UniProt Q8N5J4 1-248)
# T4 sequence: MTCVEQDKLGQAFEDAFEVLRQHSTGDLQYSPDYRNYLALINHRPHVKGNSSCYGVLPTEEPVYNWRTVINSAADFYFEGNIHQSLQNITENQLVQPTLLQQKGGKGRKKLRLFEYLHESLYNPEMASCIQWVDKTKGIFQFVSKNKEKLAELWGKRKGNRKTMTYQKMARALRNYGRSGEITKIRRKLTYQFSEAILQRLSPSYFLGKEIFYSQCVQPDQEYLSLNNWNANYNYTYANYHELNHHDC
# Test: as above
# Conditions: protein: recombinant; tags: N-terminal GST; dsDNA, one strand shown
# How it was run: as §1
row,Sequence,binding signal
1,AGGCAC,"1.03 fold enrichment (6-mer frequency, TF over GST control)"
2,AGCAGA,"1.04 fold enrichment (6-mer frequency, TF over GST control)"
3,AAAGGC,"1 fold enrichment (6-mer frequency, TF over GST control)"
4,CTAAGG,"1.06 fold enrichment (6-mer frequency, TF over GST control)"
5,TAGGCA,"1.11 fold enrichment (6-mer frequency, TF over GST control)"
6,CGCCAC,"1.02 fold enrichment (6-mer frequency, TF over GST control)"
7,CTAGGG,"1.07 fold enrichment (6-mer frequency, TF over GST control)"
8,TCAGAC,"1.11 fold enrichment (6-mer frequency, TF over GST control)"
9,CATATG,"1.01 fold enrichment (6-mer frequency, TF over GST control)"
10,ACATGA,"1.02 fold enrichment (6-mer frequency, TF over GST control)"
11,GCATGC,"1.07 fold enrichment (6-mer frequency, TF over GST control)"
12,GTATTG,"1.11 fold enrichment (6-mer frequency, TF over GST control)"
13,GCCCTG,"1.11 fold enrichment (6-mer frequency, TF over GST control)"
14,AACGCG,"1.1 fold enrichment (6-mer frequency, TF over GST control)"
15,ATCACG,"1.04 fold enrichment (6-mer frequency, TF over GST control)"
16,GCGCCG,"1.1 fold enrichment (6-mer frequency, TF over GST control)"
17,GGGCAT,"1 fold enrichment (6-mer frequency, TF over GST control)"
18,CCTAGG,"1.1 fold enrichment (6-mer frequency, TF over GST control)"
19,TGGTGA,"1.02 fold enrichment (6-mer frequency, TF over GST control)"
20,GATAGT,"1.01 fold enrichment (6-mer frequency, TF over GST control)"

row,Sequence,binding signal
1,CTGGGG,"1 fold enrichment (6-mer frequency, TF over GST control)"
2,CTGTGG,"1.1 fold enrichment (6-mer frequency, TF over GST control)"
3,ATTGTG,"1.07 fold enrichment (6-mer frequency, TF over GST control)"
4,CAGCTC,"1.06 fold enrichment (6-mer frequency, TF over GST control)"
5,AGGGCC,"1.02 fold enrichment (6-mer frequency, TF over GST control)"
6,GCGCGT,"1 fold enrichment (6-mer frequency, TF over GST control)"
7,GTATGA,"1.09 fold enrichment (6-mer frequency, TF over GST control)"
8,GTTGTC,"1.1 fold enrichment (6-mer frequency, TF over GST control)"
9,GTGCTG,"1.05 fold enrichment (6-mer frequency, TF over GST control)"
10,GTGTCT,"1.16 fold enrichment (6-mer frequency, TF over GST control)"
11,TGTCAG,"1 fold enrichment (6-mer frequency, TF over GST control)"
12,ACGCGC,"1.05 fold enrichment (6-mer frequency, TF over GST control)"
13,GACTCG,"1.02 fold enrichment (6-mer frequency, TF over GST control)"
14,ACCTGT,"1.06 fold enrichment (6-mer frequency, TF over GST control)"
15,GGTCCA,"1.02 fold enrichment (6-mer frequency, TF over GST control)"
16,TGCAGA,"1.06 fold enrichment (6-mer frequency, TF over GST control)"
17,ACGCCA,"1 fold enrichment (6-mer frequency, TF over GST control)"
18,CTGGCG,"1.09 fold enrichment (6-mer frequency, TF over GST control)"
19,GTGGCC,"1.02 fold enrichment (6-mer frequency, TF over GST control)"

# Molecular target: ELF4 (Homo sapiens, UniProt Q99607 1-663)
# Test: as above
# Conditions: protein: recombinant; tags: N-terminal GST; dsDNA, one strand shown
# How it was run: as §1
# ELF4, sequence (Q99607 whole entry): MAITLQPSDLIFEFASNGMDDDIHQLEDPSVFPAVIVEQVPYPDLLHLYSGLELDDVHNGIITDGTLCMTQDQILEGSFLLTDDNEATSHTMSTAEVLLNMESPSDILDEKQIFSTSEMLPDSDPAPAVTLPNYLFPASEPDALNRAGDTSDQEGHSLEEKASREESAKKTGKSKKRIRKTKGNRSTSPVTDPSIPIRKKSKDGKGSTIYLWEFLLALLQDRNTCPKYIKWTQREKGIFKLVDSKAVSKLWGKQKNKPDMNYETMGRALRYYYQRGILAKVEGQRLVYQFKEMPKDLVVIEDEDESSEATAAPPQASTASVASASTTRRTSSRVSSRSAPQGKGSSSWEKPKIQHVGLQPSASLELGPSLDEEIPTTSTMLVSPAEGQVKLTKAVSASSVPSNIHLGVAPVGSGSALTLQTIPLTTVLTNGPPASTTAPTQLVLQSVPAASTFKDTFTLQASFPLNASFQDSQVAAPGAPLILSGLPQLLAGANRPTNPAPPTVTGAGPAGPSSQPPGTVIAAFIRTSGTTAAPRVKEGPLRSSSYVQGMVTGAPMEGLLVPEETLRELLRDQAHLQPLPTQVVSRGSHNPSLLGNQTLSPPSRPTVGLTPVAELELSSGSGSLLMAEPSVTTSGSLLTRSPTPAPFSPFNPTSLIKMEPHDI
row,Sequence,binding signal
1,AAAGGC,"1.04 fold enrichment (6-mer frequency, TF over GST control)"
2,CTAAGG,"1.02 fold enrichment (6-mer frequency, TF over GST control)"
3,TAGGCA,"1.01 fold enrichment (6-mer frequency, TF over GST control)"
4,CGCCAC,"1.03 fold enrichment (6-mer frequency, TF over GST control)"
5,CATATG,"1.04 fold enrichment (6-mer frequency, TF over GST control)"
6,ACATGA,"1.04 fold enrichment (6-mer frequency, TF over GST control)"
7,AACGCG,"1.01 fold enrichment (6-mer frequency, TF over GST control)"
8,GCGCCG,"1.03 fold enrichment (6-mer frequency, TF over GST control)"
9,CCTAGG,"1.07 fold enrichment (6-mer frequency, TF over GST control)"
10,ATTGTG,"1 fold enrichment (6-mer frequency, TF over GST control)"
11,CAGCTC,"1.05 fold enrichment (6-mer frequency, TF over GST control)"
12,GTATGA,"1.03 fold enrichment (6-mer frequency, TF over GST control)"
13,GTGTCT,"1.02 fold enrichment (6-mer frequency, TF over GST control)"
14,ACGCGC,"1.06 fold enrichment (6-mer frequency, TF over GST control)"
15,ACCTGT,"1.06 fold enrichment (6-mer frequency, TF over GST control)"
16,TGCAGA,"1 fold enrichment (6-mer frequency, TF over GST control)"
17,GTGGCC,"1.02 fold enrichment (6-mer frequency, TF over GST control)"

# Molecular target: T5, ELK4 (Homo sapiens, UniProt P28324-2 1-405)
# T5 sequence: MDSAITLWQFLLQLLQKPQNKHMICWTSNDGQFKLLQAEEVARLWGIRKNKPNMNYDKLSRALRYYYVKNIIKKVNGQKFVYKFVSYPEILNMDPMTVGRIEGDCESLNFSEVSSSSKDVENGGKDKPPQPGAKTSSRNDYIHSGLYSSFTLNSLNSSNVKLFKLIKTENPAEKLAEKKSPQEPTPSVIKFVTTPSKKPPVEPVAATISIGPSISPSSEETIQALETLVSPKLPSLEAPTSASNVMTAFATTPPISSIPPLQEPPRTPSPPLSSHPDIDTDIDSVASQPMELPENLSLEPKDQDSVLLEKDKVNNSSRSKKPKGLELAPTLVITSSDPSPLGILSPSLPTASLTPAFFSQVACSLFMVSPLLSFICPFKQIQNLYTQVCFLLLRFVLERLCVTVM
# Test: as above
# Conditions: protein: recombinant; tags: N-terminal GST; dsDNA, one strand shown
# How it was run: as §1
row,Sequence,binding signal
1,CGCCAC,"1.07 fold enrichment (6-mer frequency, TF over GST control)"
2,CATATG,"1.11 fold enrichment (6-mer frequency, TF over GST control)"
3,GTATTG,"1.05 fold enrichment (6-mer frequency, TF over GST control)"
4,GCCCTG,"1.04 fold enrichment (6-mer frequency, TF over GST control)"
5,ATCACG,"1 fold enrichment (6-mer frequency, TF over GST control)"
6,GCGCCG,"1.03 fold enrichment (6-mer frequency, TF over GST control)"
7,CCTAGG,"1.04 fold enrichment (6-mer frequency, TF over GST control)"
8,TGGTGA,"1.04 fold enrichment (6-mer frequency, TF over GST control)"
9,AGGGCC,"1.1 fold enrichment (6-mer frequency, TF over GST control)"
10,GTATGA,"1.01 fold enrichment (6-mer frequency, TF over GST control)"
11,GTTGTC,"1.02 fold enrichment (6-mer frequency, TF over GST control)"
12,TGTCAG,"1.02 fold enrichment (6-mer frequency, TF over GST control)"
13,ACGCGC,"1.02 fold enrichment (6-mer frequency, TF over GST control)"
14,GTGGCC,"1.03 fold enrichment (6-mer frequency, TF over GST control)"
